# Results: PubChem BioAssay AID2221 (Broad Institute, 2009)
# About 2,200 (0.76%) of roughly 290,000 compounds were called active. Rule as the data show it: active = inhibition above about 30%; inconclusive = no clear call, values can overlap the other calls; inactive = below that. The full list was thinned out, with actives kept by preference.
# Target: Protein RecA (Mycobacterium tuberculosis (strain ATCC 25618 / H37Rv)) (UniProt P9WHJ3)
# Experiment: Mtb RecA intein splicing inhibitors, primary screen, biochemical, fluorescence, HTS (AID 2221);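 also: 0% = vehicle wells and 100% = reference inhibitor control wells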
# Conditions: cell-free RecA intein splicing, active compounds read high, concentration not given here
# Sequence of Protein RecA (Mycobacterium tuberculosis (strain ATCC 25618 / H37Rv)) (P9WHJ3 whole entry, looked up): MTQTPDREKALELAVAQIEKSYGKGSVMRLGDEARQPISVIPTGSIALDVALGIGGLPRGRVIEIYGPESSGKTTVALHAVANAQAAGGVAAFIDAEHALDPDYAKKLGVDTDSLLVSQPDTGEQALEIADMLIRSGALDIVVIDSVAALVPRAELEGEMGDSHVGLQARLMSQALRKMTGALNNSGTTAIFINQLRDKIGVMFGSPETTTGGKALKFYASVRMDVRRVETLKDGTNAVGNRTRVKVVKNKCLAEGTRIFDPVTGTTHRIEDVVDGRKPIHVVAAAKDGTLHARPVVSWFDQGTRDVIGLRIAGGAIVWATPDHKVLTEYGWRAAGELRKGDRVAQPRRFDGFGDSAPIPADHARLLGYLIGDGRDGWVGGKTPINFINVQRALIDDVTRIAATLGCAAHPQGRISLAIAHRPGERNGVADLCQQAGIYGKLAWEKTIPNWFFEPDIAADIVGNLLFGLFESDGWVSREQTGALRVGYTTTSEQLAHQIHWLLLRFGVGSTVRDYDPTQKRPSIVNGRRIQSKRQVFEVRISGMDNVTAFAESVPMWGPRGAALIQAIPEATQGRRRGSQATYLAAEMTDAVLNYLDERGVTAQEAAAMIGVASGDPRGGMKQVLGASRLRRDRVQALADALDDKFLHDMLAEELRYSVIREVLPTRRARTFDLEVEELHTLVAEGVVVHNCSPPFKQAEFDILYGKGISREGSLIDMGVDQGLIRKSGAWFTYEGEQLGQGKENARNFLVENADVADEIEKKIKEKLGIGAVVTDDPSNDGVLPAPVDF
row,Structure (SMILES),inhibition
1,Cc1ccc(-c2nnc(Nc3ccc(C(=O)N(C)C)cc3)c3ccccc23)cc1S(N)(=O)=O,-0.54% (inactive)
2,COc1cccc(/C=N/Nc2ncc(C(F)(F)F)cc2Cl)c1O,-2.37% (inactive)
3,COc1ccc(/C=C2/C(=O)N(c3ccccc3)N=C2C)c(OC)c1,70% (active)
4,O=C(Nc1ccccc1-c1nnn(CC(=O)N2CCN(c3ccccc3)CC2)n1)c1cccs1,0.619% (inactive)
5,O=C(CN1CCc2cc3c(cc2C1)OCCCO3)Nc1ccccc1,1.99% (inactive)
6,CCc1cccc(C)c1NC(=O)COC(=O)CNC(=O)c1cccs1,-3.74% (inactive)
7,CCCC(O)(CCC)C(=O)NN(C(=O)CCl)c1cccc(C)c1,18.1% (inactive)
8,O=C(Nc1ccc(Cl)cc1)C1c2cccc[n+]2CC(=O)N1Cc1ccc2c(c1)OCO2 (centres undefined),36.5% (active)
9,CCCc1cc(=O)oc2c(C)c(OCC(=O)Nc3ccccn3)ccc12,0.212% (inactive)
10,Cc1[nH]n(-c2cccc(Cl)c2)c(=O)c1-c1ccc(Cl)cc1,8.51% (inactive)
11,COc1ccc(Nc2ncnc3ccc(Br)cc23)c(OC)c1,-1.95% (inactive)
12,Oc1c(Cl)cc(Cl)c(Cl)c1Cc1c(O)c(Cl)cc(Cl)c1Cl,43.2% (active)
13,O=C(Oc1ccccc1C(=S)N1CCCCC1)c1cc([N+](=O)[O-])cc([N+](=O)[O-])c1,28.1% (inactive)
14,COCCN1CCN(C(=O)c2cc(COc3ccc(F)cc3Cl)on2)CC1,-1.15% (inactive)
15,Cc1ccc(S(=O)(=O)NC2(C(F)(F)F)NC(=O)N(CCc3ccccc3)C2=O)cc1 (centres undefined),-2.6% (inactive)
16,COC(=O)c1sc(-c2ccc(C(C)(C)C)cc2)cc1NC(=O)/C=C/C(=O)O,88.1% (active)
17,CCCCCCNS(=O)(=O)c1ccccc1Br,8.15% (inactive)
18,CC(Oc1cc2oc(=O)c3c(c2cc1Cl)CCCC3)C(=O)NCc1ccncc1 (centres undefined),0.148% (inactive)
19,O=S(=O)(c1ccc(-c2ccno2)s1)N1CCCCC1,0.0995% (inactive)
20,Cc1ccccc1Nc1c([N+](=O)[O-])ccc2nonc12,-1.72% (inactive)
21,O=C(c1nnc(-c2ccc(Cl)cc2)o1)C1CCCC1,-10.3% (inactive)
22,COc1ccc(NC(=O)c2cnc(NS(=O)(=O)c3ccccc3)nc2)cc1,0.334% (inactive)
23,O=C(CCCN=C1NS(=O)(=O)c2ccccc21)OCC(=O)c1ccc(F)c(F)c1,0.337% (inactive)
24,Cc1ccc(S(=O)(=O)N(Cc2cccc([N+](=O)[O-])c2)C(=O)N2CCN(C)CC2)cc1,1.46% (inactive)

row,Structure (SMILES),inhibition
1,Cc1nn(C)c(C)c1NS(=O)(=O)c1ccc(OC(F)(F)F)cc1,0.692% (inactive)
2,CCc1cccc(NC(=O)CCC(=O)O)c1,-2.03% (inactive)
3,O=C(CN1CCN(C(=S)NC2CCCC2)CC1)Nc1ccc(Oc2ccccc2)cc1,5.42% (inactive)
4,CCOC(=O)c1nc(Nc2ccc(C(=O)OC)cc2)c2ccccc2n1,-6.39% (inactive)
5,O=C(CN1C(=O)C2C3C=CC(C3)C2C1=O)Nc1nc(-c2ccccn2)cs1 (centres undefined),-1.82% (inactive)
6,COc1ccc(C2C(C#N)=C(N)Oc3n[nH]c(C)c32)cc1CN1CCN(c2ccc(F)cc2)CC1 (centres undefined),49.8% (active)
7,Cc1ccc(C(=O)N/N=C/c2cccc3ccccc23)cn1,0.625% (inactive)
8,N#Cc1c(N)n(CCOC(=O)c2ccc(Cl)cc2)c2nc3ccccc3nc12,51.9% (active)
9,Cc1ccc(C(=O)COC(=O)CCN2C(=O)C3C4CC(C(Br)C4Br)C3C2=O)cc1 (centres undefined),1.16% (inactive)
10,O=C(Cc1ccccc1)Nc1cccc(NC(=O)c2ccccc2)c1,-3.56% (inactive)
11,Cn1cnc2c1c(=O)n(Cc1ccccc1C#N)c(=O)n2C,-5.24% (inactive)
12,CCCc1[nH]nc2c1C(C1CC=CCC1)C(C#N)=C(N)O2 (centres undefined),4.97% (inactive)
13,CCOC(=O)N1CCC(NC(=O)COc2cc(=O)n(C)c3ccccc23)CC1,-3.15% (inactive)
14,O=C(Cc1ccc2c(c1)CCCC2)Nc1ccccc1Cl,5.79% (inactive)
15,COc1ccc(-c2ccc(CCC(=O)O)n2NC(=O)c2ccc(C(C)(C)C)cc2)cc1,3.63% (inactive)
16,O=S(=O)(Nc1n[nH]c(C(F)(F)F)n1)c1ccccc1,-1.49% (inactive)
17,COc1ccc(-c2nnc(SC(=O)N3c4ccccc4Sc4ccccc43)o2)cc1,46.6% (active)
18,CC(OC(=O)c1ccccc1OCc1ccc(Cl)cc1)C(N)=O (centres undefined),-4.29% (inactive)
19,CCSc1ncc(Cl)c(C(=O)Nc2cc(C)ccc2C)n1,-2.65% (inactive)
20,CC(C)OC(=O)CN1C(=O)C(=O)c2ccccc21,40% (active)
21,Cc1ccc(CNC(=O)CCN2C(=O)[C@@H]3Cc4ccccc4CN3C2=O)cc1,58% (active)
22,NC1=NN(c2cccc(C(=O)O)c2)C(=O)C1,83.8% (active)
23,O=S(=O)(Nc1ccc(O)c2ccccc12)c1ccc(OC(F)(F)F)cc1,95.2% (active)
24,CCOc1ccc(C(c2c(C)[nH][nH]c2=O)c2c(C)[nH][nH]c2=O)cc1OCC,98.1% (active)

row,Structure (SMILES),inhibition
1,CCOC(=O)N1CCC(NC(=O)CCc2ccccc2)CC1,-0.782% (inactive)
2,Cc1nc2ccccc2nc1N/N=C/c1ccc(O)cc1O,32% (active)
3,CCCNC(=O)CSc1nc(Cc2ccccc2)nc2ccccc12,15.4% (inactive)
4,CCN(CC)CC(=O)Nc1sc2c(c1C(=O)c1ccccc1C)CCC2,11.9% (inactive)
5,CCN1C(=O)[C@@H]2[C@@H](c3ccc(-c4ccccc4)cc3)N3CCCC[C@@]3(C(=O)OC)[C@@H]2C1=O,2.14% (inactive)
6,Cc1cccc(OCC(=O)NCCNC(=O)c2cccnc2)c1,4.34% (inactive)
7,Cc1cc(C)cc(NC(=O)C2CCN(c3nc(C)cc(C)n3)CC2)c1,-1.54% (inactive)
8,Cc1ccc(NC(=O)N2CCSc3ccccc32)cc1,-0.155% (inactive)
9,COc1ccc(NC(=O)CCCNC(=O)Cn2cnc3sc4c(c3c2=O)CCCC4)cc1OC,1.78% (inactive)
10,Cc1cccc(C)c1NC(=S)N(Cc1cccnc1)Cc1ccccc1Cl,2.64% (inactive)
11,COc1ccc(CCNC(=O)CCC(=O)NC2CCCCC2)cc1OC,-0.371% (inactive)
12,CC(C)(C)C(=O)N1CCC[C@@]1(CO)C(=O)O,-0.553% (inactive)
13,CC(=O)c1c(C)c[nH]c1C,0.735% (inactive)
14,O=C(CCCN1C(=O)/C(=C/c2cccs2)SC1=S)Nc1ccc(O)cc1,59% (active)
15,O=C(CSc1nc2[nH]ncc2c(=O)[nH]1)Nc1ccc(F)cc1,-1.71% (inactive)
16,Cc1cc(NC(=O)CCC2COc3ccccc3O2)no1 (centres undefined),2.09% (inactive)
17,CC1=NNC(=O)C1Cc1c(Cl)cccc1Cl (centres undefined),90.8% (active)
18,O=C(N/N=C/c1ccc2c(c1)OCO2)C(=O)N1CCCC1,-2.18% (inactive)
19,Cc1ccc(N(Cc2cc3ccccc3[nH]c2=O)C(=O)c2cccs2)cc1,0.4% (inactive)
20,Cc1onc(-c2c(Cl)cccc2Cl)c1C(=O)c1c[nH]c(C(=O)NC2CC2)c1,5.76% (inactive)
21,CCN(CC)C(=O)CN(c1cccc([N+](=O)[O-])c1)S(=O)(=O)c1ccccc1,0.016% (inactive)
22,C[n+]1ccc(C(=O)NCc2ccccc2)cc1,1.21% (inactive)
23,CC1CCC(NC(=O)C2c3ccccc3C(=O)N2Cc2ccc3c(c2)OCO3)CC1 (centres undefined),-1.41% (inactive)
24,O=C(CN(C(=O)c1csnn1)c1cccc(Cl)c1)NC1CCCC1,-3.49% (inactive)

row,Structure (SMILES),inhibition
1,CCn1c(=N)n(CC(=O)c2cccc(OC)c2)c2ccccc21,5.77% (inactive)
2,Cc1ccc(CS(=O)(=O)c2ncc(Cl)c(C(=O)Nc3nnc(C)s3)n2)cc1,61% (active)
3,O=C(C(Cc1ccccc1)n1cccc1)N1CCN(C2CCCCC2)CC1 (centres undefined),1.21% (inactive)
4,CCCOc1ccc(/C=N/NC(=O)C2CC2)c(OCCC)c1,-1.61% (inactive)
5,O=C(CN(C(=O)CNC(=O)c1cccs1)c1cccc(F)c1)NC1CCCCC1,2.36% (inactive)
6,O=C(CCC(=O)N/N=C/c1ccc(Br)o1)N/N=C/c1ccc(Br)o1,-0.217% (inactive)
7,COc1cc(CC(=O)N/N=C/c2ccccc2)c([N+](=O)[O-])cc1OC,-1.27% (inactive)
8,Cc1nn(CC(=O)NC2CCCCC2)c(=O)c2cccn12,-1.92% (inactive)
9,Cc1nnc(SCC(=O)N2CCOCC2)[nH]c1=O,-0.0115% (inactive)
10,O=C(c1cccnc1)N1CCN(S(=O)(=O)c2cccs2)CC1,-1.81% (inactive)
11,Cc1[nH][nH]c(=O)c1C(c1ccc(-c2ccc(Cl)cc2)o1)c1c(C)[nH][nH]c1=O,-2.86% (inactive)
12,O=c1[nH]n2c(-c3ccccc3)nc(O)c2c2ccccc12,-1.37% (inactive)
13,O=C(OCC(=O)N(CCc1ccccc1)Cc1ccccc1)c1ccccc1[N+](=O)[O-],18.8% (inactive)
14,COc1ccccc1/C=N\Nc1cc(C)nc(-n2nc(C)cc2C)n1,0.767% (inactive)
15,ClC1(Cl)CC1CSc1ncn[nH]1 (centres undefined),-0.379% (inactive)
16,CN(C)c1ccc(/C=C2\NC(=S)N(Cc3ccccc3)C2=O)cc1,-1.92% (inactive)
17,CC(C)(C)OC(=O)NC(Cc1ccccc1)C(=O)NC(CSC1CCCCO1)C(=O)NN (centres undefined),-1.13% (inactive)
18,COc1cc(/C(=C/c2ccccc2)c2ccccc2)c2c(c1)oc1ccccc12,-0.274% (inactive)
19,COc1ccc(NC(=O)c2cc(-c3ccc(C)cc3)on2)cc1,-0.468% (inactive)
20,CCc1ccc2c(c1)cc(CN(C(=S)Nc1ccccc1Cl)C1CC1)c1nnnn12,-0.332% (inactive)
21,CCC(c1nnnn1Cc1ccco1)N(Cc1cc2cc(OC)ccc2[nH]c1=O)C1CCCCC1 (centres undefined),30.6% (active)
22,Cc1cccc(NC(=O)c2nc(S(=O)(=O)Cc3ccccc3)ncc2Cl)c1,78% (active)
